Measurements published in PubChem BioAssay (NCATS).
“And” between values parts separate entries of the source, which are not always exact repeats. Equal values may be shown once. Inconclusive results are not listed. A call without a number means that no potency is given here. A structure can be active in one record and inactive in another. The source made the active and inactive calls. Unless noted, calls follow the shape of the dose curve; as a rule, active = well fitted curve in the direction sought with a large enough effect; inconclusive = small, poorly fitted or top-dose-only effect, or another doubt; inactive = no such curve, though single readings can be large; an effect the other way counts as inactive or inconclusive. Non-standard residues stand in square brackets, D forms with d. Residues, ends and D or L forms follow the SMILES beside them. *: point of attachment. Sta = CC(C)C[C@H](N)[C@@H](O)CC(=O)O; Isovaleryl = CC(C)CC(=O)*

Key:
[1] = qHTS assay to identify small molecule inhibitors of chordoma cells - UCH-2 (AID 1259356); also: series mostly up to about 46 µM
[2] = P-glycoprotein substrates identified in KB-8-5-11 adenocarcinoma cell line, qHTS therapeutic library screen (AID 1346987); also: nearly all actives have a fitted effect of over 65% in size; also: potency is read from the fitted curve at half-maximal effect
How it was run: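 Luminescence from CellTiter-Glo, read 5 min after addition, quantified survival of KB-8-5-11 (P-gp-overexpressing) cells exposed to compounds for 72 h. AC50 was derived from concentration-response curves.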

[3] = NS1 protein of Zika virus - qHTS assay to identify small molecule inhibitors in human HEK 293 cells (AID 1347053); also: nearly all actives have a fitted effect of over 55% in size; also: potency is read from the fitted curve at half-maximal effect
How it was run: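 Readout was TR-FRET using paired anti-NS1 antibodies after 24 h infection of HEK 293 cells with ZIKV MR766 (MOI = 0.5). Compound preceded virus by 1 h; reduced signal reflects lower NS1 expression.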

[4] = qHTS of pediatric cancer cell lines to identify multiple opportunities for drug repurposing: Primary screen for TC32 cells (AID 1347089); also: nearly all actives have a fitted effect of over 60% in size; also: potency is read from the fitted curve at half-maximal effect
How it was run: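 Luminescent ATP read-out (CellTiter-Glo) of metabolically active TC32 cells after 48 h exposure. Concentration-response curves came from 11-point (MIPE, 0.78 nM–46 µM) or 8-point (NPC, 0.59 nM–46 µM) primary titrations; follow-up used 11 points.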

[5] = qHTS of pediatric cancer cell lines to identify multiple opportunities for drug repurposing: Primary screen for DAOY cells (AID 1347090); also: nearly all actives have a fitted effect of over 55% in size; also: potency is read from the fitted curve at half-maximal effect; as to activity change, negative = cytotoxic: series mostly up to about 46 µM
How it was run: (§1)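 Eight- or eleven-point concentration series, 48 h treatment at 37 degrees C in growth media; readout CellTiter-Glo luminescence. Potency and efficacy were taken from the concentration-response curves.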

[6] = qHTS of pediatric cancer cell lines to identify multiple opportunities for drug repurposing: Primary screen for SJ-GBM2 cells (AID 1347091); also: potency is read from the fitted curve at half-maximal effect
How it was run: as §1

[7] = Identifying Small Molecule Inhibitors of Pancreatic Cancer Stem Cells (SN12C, Adherent) (AID 1259358);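 also: cell survival measured after 48 h of compound exposure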
How it was run: (§2)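 Luminescent ATP readout (CellTiter-Glo) quantifies surviving cells after a 48 h drug incubation. Normalization uses DMSO wells as no inhibition and media-only wells as full inhibition; bortezomib served as positive control.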

[8] = Identifying Small Molecule Inhibitors of Pancreatic Cancer Stem Cells (SN12C, Spheroid) (AID 1259360); conditions: Potency: SN12C spheroid viability
How it was run: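 Adherent (2D) versus sphere (3D) formats; spheres generated 14 d in SCM beforehand. Compound transferred by pin tool after 4 h, 48 h incubation, CellTiter-Glo endpoint.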

[9] = qHTS of pediatric cancer cell lines to identify multiple opportunities for drug repurposing: Primary screen for A673 cells (AID 1347092); also: nearly all actives have a fitted effect of over 45% in size; also: potency is read from the fitted curve at half-maximal effect
How it was run: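 Cell viability of A673 measured by CellTiter-Glo ATP luminescence after 48 hours compound exposure. Dilution series spanned 0.78 nM to 46 µM (MIPE, 11-point) or 0.59 nM to 46 µM (NPC, 8-point); bortezomib 2.3 uM positive control.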

[10] = molecular target: Atrial natriuretic peptide receptor 1 (Homo sapiens) (UniProt P16066); assay: Natriuretic polypeptide receptor (hNpr1) antagonism - Pilot screen (AID 1347049; calls by dose curve;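 also: HEK293 cells with hNpr1 and GloSensor cGMP luciferase stimulated by 0.1 nM hNppA; agonist-evoked cGMP luminescence read 20 min after hNppA addition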; also: potency is read from the fitted curve at half-maximal effect)
Chain of Atrial natriuretic peptide receptor 1 (Homo sapiens) (P16066 whole entry, looked up): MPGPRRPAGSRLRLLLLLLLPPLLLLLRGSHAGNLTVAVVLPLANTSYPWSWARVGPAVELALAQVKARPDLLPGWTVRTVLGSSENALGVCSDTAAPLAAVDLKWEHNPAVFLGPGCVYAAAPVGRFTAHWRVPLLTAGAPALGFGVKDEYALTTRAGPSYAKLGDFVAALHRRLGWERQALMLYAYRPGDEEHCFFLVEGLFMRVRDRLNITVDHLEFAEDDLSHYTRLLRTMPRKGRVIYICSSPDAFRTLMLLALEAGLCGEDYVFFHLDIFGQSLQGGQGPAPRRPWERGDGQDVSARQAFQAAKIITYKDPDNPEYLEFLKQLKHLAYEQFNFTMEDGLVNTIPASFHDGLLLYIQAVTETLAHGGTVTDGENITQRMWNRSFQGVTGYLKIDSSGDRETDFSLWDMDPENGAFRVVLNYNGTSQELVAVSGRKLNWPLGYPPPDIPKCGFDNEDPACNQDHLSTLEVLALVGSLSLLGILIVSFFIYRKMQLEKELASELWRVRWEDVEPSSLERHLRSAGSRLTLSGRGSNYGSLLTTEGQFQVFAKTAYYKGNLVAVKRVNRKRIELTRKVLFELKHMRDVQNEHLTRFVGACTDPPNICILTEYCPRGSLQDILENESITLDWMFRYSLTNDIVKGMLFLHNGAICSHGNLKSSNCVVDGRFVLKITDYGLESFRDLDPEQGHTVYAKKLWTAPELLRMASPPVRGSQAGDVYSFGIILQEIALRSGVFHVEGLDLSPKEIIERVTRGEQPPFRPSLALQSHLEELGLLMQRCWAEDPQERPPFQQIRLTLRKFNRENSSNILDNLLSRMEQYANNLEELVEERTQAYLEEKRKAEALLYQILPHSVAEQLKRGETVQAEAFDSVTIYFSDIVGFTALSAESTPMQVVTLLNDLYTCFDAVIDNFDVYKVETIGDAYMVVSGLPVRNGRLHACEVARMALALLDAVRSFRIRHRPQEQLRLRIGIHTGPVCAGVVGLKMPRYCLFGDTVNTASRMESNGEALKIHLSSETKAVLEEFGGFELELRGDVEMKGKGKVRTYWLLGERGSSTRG
How it was run: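 Cells expressing receptor plus cGMP biosensor are seeded and incubated overnight at 37C, then loaded with GloSensor reagent (2% final) at room temperature for 2 h. Library compounds go on for 30 min. A pre-read precedes agonist (hNppA, 0.1 nM final) and a 20-min readout.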

[11] = molecular target: Atrial natriuretic peptide receptor 2 (Homo sapiens) (UniProt P20594); assay: Natriuretic polypeptide receptor (hNpr2) antagonism - Pilot subtype selectivity assay (AID 1347050; calls by dose curve; also: potency is read from the fitted curve at half-maximal effect)
Chain of Atrial natriuretic peptide receptor 2 (Homo sapiens) (P20594 whole entry, looked up): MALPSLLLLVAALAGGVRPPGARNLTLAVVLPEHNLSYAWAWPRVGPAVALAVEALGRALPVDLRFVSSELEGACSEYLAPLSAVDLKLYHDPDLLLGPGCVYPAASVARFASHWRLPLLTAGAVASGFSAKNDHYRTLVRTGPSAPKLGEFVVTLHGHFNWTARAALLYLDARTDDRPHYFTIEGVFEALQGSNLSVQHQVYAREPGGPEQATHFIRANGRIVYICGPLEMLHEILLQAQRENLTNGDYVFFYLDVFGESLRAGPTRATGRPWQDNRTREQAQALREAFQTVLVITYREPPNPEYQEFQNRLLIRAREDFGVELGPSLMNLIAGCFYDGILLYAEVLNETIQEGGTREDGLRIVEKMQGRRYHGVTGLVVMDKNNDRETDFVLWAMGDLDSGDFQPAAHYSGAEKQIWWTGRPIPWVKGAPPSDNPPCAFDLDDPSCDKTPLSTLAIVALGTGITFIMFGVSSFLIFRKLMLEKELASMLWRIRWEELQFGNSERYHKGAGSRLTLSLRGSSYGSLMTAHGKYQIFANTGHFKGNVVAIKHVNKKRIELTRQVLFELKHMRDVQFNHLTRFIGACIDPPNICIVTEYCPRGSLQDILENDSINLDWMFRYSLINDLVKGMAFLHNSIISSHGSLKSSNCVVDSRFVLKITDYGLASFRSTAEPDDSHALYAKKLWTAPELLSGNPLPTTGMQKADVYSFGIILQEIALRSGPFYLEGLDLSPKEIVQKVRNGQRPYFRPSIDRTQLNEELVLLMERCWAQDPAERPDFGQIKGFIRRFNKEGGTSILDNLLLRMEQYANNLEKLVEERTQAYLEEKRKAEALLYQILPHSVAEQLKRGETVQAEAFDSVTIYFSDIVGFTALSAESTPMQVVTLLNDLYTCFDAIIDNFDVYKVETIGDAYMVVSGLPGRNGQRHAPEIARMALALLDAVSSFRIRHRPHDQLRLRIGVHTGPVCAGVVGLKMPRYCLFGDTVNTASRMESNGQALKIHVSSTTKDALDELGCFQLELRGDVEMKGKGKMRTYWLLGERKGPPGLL
How it was run: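 Read-out: GloSensor luminescence (CCD imager), baseline vs post-stimulation. HEK293 cells expressing hNpr2; compounds pre-incubated 30-50 min at ambient temperature; hNppC 1 nM final, 20 min.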

[12] = molecular target: T1, Tyrosine-protein phosphatase non-receptor type substrate 1 (Homo sapiens) + Leukocyte surface antigen CD47 (Homo sapiens) (UniProt P78324+Q08722); assay: CD47-SIRPalpha protein protein interaction - LANCE assay qHTS validation (AID 1347057; active = well fitted curve in the direction sought with a large enough effect in the signal ratio, with a control signal flat, not every such curve was filed as active; the % refers to the signal ratio; also: series mostly up to about 38 µM)
T1 sequence (P78324 whole entry, looked up, the tested form may be a part): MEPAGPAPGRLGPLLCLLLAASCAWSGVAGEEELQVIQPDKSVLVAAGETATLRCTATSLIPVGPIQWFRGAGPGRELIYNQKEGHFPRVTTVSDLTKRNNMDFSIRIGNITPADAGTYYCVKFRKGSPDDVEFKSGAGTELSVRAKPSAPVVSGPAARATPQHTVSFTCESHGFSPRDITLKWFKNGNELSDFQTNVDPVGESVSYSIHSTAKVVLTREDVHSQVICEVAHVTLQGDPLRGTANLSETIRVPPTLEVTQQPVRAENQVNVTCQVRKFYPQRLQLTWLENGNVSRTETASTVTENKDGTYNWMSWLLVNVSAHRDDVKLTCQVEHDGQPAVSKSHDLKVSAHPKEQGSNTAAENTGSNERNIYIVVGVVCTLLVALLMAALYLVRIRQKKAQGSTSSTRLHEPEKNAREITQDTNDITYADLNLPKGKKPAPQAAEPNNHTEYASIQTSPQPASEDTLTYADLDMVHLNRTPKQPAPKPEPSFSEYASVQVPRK
T1 sequence (Q08722 whole entry, looked up, the tested form may be a part): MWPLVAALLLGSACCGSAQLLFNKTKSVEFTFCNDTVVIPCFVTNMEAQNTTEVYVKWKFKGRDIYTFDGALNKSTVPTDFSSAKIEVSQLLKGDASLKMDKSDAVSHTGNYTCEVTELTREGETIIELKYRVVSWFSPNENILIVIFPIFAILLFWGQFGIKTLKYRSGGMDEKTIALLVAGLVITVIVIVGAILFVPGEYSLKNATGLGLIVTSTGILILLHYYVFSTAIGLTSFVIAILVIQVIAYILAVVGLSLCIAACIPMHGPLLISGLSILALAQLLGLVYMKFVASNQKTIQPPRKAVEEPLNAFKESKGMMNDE
How it was run: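 Inhibition of soluble CD47/SIRPalpha ectodomain association by titrated compounds, measured as 665/615 nm time-resolved FRET ratio after sequential 30 min room-temperature incubations.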

[13] = molecular target: T1, Tyrosine-protein phosphatase non-receptor type substrate 1 (Homo sapiens) + Leukocyte surface antigen CD47 (Homo sapiens); assay: CD47-SIRPalpha protein protein interaction - Alpha assay qHTS validation (AID 1347059);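 also: bead proximity luminescence from CD47 binding SIRPalpha after compound preincubation with SIRPalpha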
How it was run: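 In PBS (pH 7.4) with 0.05% IGEPAL CA-630, compound is preincubated with biotin-Avi-SIRPalpha ectodomain before His-CD47 ectodomain and affinity beads are added. Light-protected room-temperature incubations; AlphaScreen readout.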

[14] = molecular target: Parathyroid hormone/parathyroid hormone-related peptide receptor (Homo sapiens) (UniProt Q03431); assay: qHTS for PTHR1 Agonists: Optimization Screen against the NCGC LOPAC library (AID 1347079);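 also: GloSensor cAMP luminescence in HEK-293 GP2 cells expressing human PTHR1 with IBMX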
Chain of Parathyroid hormone/parathyroid hormone-related peptide receptor (Homo sapiens) (Q03431 whole entry, looked up): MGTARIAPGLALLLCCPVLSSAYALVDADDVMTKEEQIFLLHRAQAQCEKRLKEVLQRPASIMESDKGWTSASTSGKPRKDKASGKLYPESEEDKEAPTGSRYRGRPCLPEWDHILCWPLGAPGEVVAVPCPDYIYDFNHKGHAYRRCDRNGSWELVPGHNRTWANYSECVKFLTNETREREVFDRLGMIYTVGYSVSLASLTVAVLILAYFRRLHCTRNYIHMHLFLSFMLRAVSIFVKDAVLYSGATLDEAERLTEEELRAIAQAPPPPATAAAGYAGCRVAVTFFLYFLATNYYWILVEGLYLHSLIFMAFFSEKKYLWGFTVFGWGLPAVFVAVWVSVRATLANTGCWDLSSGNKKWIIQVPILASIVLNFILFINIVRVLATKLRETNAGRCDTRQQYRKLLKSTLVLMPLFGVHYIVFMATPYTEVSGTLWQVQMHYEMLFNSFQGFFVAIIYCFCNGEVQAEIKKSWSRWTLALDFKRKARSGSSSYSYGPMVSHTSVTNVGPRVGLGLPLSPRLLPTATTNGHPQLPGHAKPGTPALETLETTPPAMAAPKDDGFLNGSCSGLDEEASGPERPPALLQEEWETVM
How it was run: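 HEK-293 GP2 cells, PTHR1 + GloSensor cAMP; 3000 cells/well, o/n. Luciferin + IBMX 0.5mM each (stock), 1 hr 37C. Cpd titration, 1 hr 37C. Lum after 15 min RT. Ctrl M-PTH(1-15) top 10uM.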

[15] = P-glycoprotein substrates identified in KB-3-1 adenocarcinoma cell line, qHTS therapeutic library screen (AID 1346986); also: nearly all actives have a fitted effect of over 60% in size
How it was run: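 72 h cell-killing screen, 500 cells/well, CellTiter-Glo luminescence. Paired lines KB-3-1/KB-8-5-11; P-gp dependence checked by tariquidar co-treatment and HEK-293 MDR-19 versus empty-vector cells.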

[16] = Natriuretic polypeptide receptor (hNpr1) antagonism - Pilot counterscreen GloSensor control cell line (AID 1347045; calls by dose curve; also: potency is read from the fitted curve at half-maximal effect)
How it was run: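 Cells were first seeded and incubated overnight at 37C, then loaded with 2% GloSensor substrate for 2 h. Compounds were added for 30 min at room temperature, followed by a baseline read, 50 uM SNP and a final read after 20 min.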

[17] = Identifying Small Molecule Inhibitors of Pancreatic Cancer Stem Cells (Panc1, Adherent) (AID 1259362); conditions: Potency: viability;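 also: compound exposure lasted 48 h before the viability read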
How it was run: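 Endpoint: ATP-based luminescence, 48 h drug exposure. Bortezomib at 9.2 uM final as full-kill control; DMSO vehicle as negative control; activity normalized between vehicle and cell-free wells.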

[18] = Identifying Small Molecule Inhibitors of Pancreatic Cancer Stem Cells (A278, Adherent) (AID 1259361);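 also: viability read after 48 h compound exposure; nearly all actives have a fitted effect of over 35% in size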
How it was run: as §2

CC(C)CC(=O)N[C@H](C(=O)N[C@H](C(=O)N[C@@H](CC(C)C)[C@@H](O)CC(=O)N[C@@H](C)C(=O)N[C@@H](CC(C)C)[C@@H](O)CC(=O)O)C(C)C)C(C)C (Isovaleryl-VV[Sta]A[Sta]-OH)
Potency [1]: inactive
Potency [2]: inactive
Potency [3]: inactive
Potency [4]: inactive
Potency [5]: inactive
Potency [6]: inactive

Nc1cccc2c1CN(C1CCC(=O)NC1=O)C2=O (stereo not drawn)
Potency [1]: inactive
Potency [7]: inactive
Potency [8]: inactive
Potency [2]: inactive
Potency [3]: inactive
Potency [4]: inactive
Potency [5]: inactive
Potency [6]: inactive
Potency [9]: inactive

C[C@H](Cc1ccc(O)c(O)c1)[C@@H](C)Cc1ccc(O)c(O)c1
Potency [1]: inactive
Potency [2]: inactive
Potency [10]: inactive
Potency [11]: inactive
Potency [3]: inactive
outcome [12]: inactive
Potency [13]: inactive
outcome [14]: inactive

CC(C)c1ccc2oc3nc(N)c(C(=O)O)cc3c(=O)c2c1
Potency [1]: inactive
Potency [15]: inactive
Potency [2]: inactive
Potency [3]: inactive
Potency [4]: inactive
Potency [5]: inactive
Potency [6]: inactive
Potency [9]: inactive

O=C(c1ccccc1)c1ccc2n1CCC2C(=O)O (stereo not drawn)
Potency [1]: inactive
Potency [2]: inactive
Potency [16]: inactive
Potency [10]: inactive
Potency [11]: inactive
Potency [3]: inactive
outcome [12]: inactive
Potency [13]: inactive
outcome [14]: inactive
Potency [4]: inactive
Potency [6]: inactive

Cc1ccc(NC(=O)c2ccc(CN3CCN(C)CC3)cc2)cc1Nc1nccc(-c2cccnc2)n1
Potency [1]: inactive
Potency [7]: inactive
Potency [8]: inactive
Potency [17]: inactive
Potency [2]: inactive
Potency [3]: inactive
Potency [4]: inactive
Potency [5]: inactive
Potency [6]: inactive

Nc1ccn([C@@H]2O[C@H](CO)[C@@H](O)C2O)c(=O)n1 (stereo partly drawn)
Potency [1]: inactive
Potency [15]: inactive
Potency [2]: inactive
Potency [16]: inactive
Potency [10]: inactive
Potency [11]: inactive
Potency [3]: inactive
outcome [14]: inactive
Potency [4]: inactive
Potency [5]: inactive
Potency [6]: inactive
Potency [9]: inactive

CCN(CC)C(=S)SSC(=S)N(CC)CC
Potency [1]: inactive
Potency [2]: 41.8 nM (active) and inactive
Potency [16]: 3.29 µM (active)
Potency [10]: 2.39 µM (active)
Potency [11]: 5.21 µM (active)
Potency [3]: 8.33 µM (active)
outcome [12]: inactive
Potency [13]: inactive
outcome [14]: inactive
Potency [4]: 989 nM (active) and 4.19 µM (active)
Potency [5]: 11.8 nM (active) and 49.5 nM (active) and 133 nM (active)
Potency [6]: 4.69 µM (active)
Potency [9]: 11.8 nM (active) and 19.7 nM (active)

COc1cc2nc(N3CCN(C(=O)C4CCCO4)CC3)nc(N)c2cc1OC (stereo not drawn)
Potency [1]: inactive
Potency [2]: inactive
Potency [16]: inactive
Potency [10]: inactive
Potency [11]: inactive
Potency [3]: inactive
outcome [14]: inactive
Potency [4]: inactive
Potency [5]: inactive
Potency [6]: inactive

Cc1c(OCC(F)(F)F)ccnc1CS(=O)c1nc2ccccc2[nH]1 (stereo not drawn)
Potency [1]: inactive
Potency [2]: inactive
Potency [16]: inactive
Potency [3]: inactive
outcome [12]: inactive
Potency [13]: inactive
outcome [14]: inactive
Potency [4]: inactive
Potency [5]: inactive
Potency [6]: inactive
Potency [9]: inactive

CN(C)CCc1c[nH]c2ccc(Cn3cncn3)cc12
Potency [1]: inactive
Potency [15]: inactive
Potency [2]: inactive
Potency [3]: inactive
Potency [4]: inactive
Potency [5]: inactive
Potency [6]: inactive
Potency [9]: inactive

CCCc1cc(=O)[nH]c(=S)[nH]1
Potency [1]: inactive
Potency [15]: inactive
Potency [2]: inactive
Potency [3]: inactive
Potency [4]: inactive
Potency [5]: inactive
Potency [6]: inactive

CCCCC(CC)COC(=O)C(C#N)=C(c1ccccc1)c1ccccc1 (stereo not drawn)
Potency [1]: inactive
Potency [15]: inactive
Potency [3]: inactive and 23.5 µM (active)
Potency [4]: inactive
Potency [5]: inactive
Potency [6]: inactive
Potency [9]: inactive

CCC(C)(Oc1ccc(C2(c3ccc(OC(C)(CC)C(=O)O)cc3)CCCCC2)cc1)C(=O)O (stereo not drawn)
Potency [1]: inactive
Potency [15]: inactive
Potency [2]: inactive
Potency [3]: inactive
Potency [4]: inactive
Potency [5]: inactive
Potency [6]: inactive
Potency [9]: inactive

O=C(NC(Cc1cc(=O)[nH]c2ccccc12)C(=O)O)c1ccc(Cl)cc1 (stereo not drawn)
Potency [1]: inactive
Potency [15]: inactive
Potency [2]: inactive
Potency [3]: inactive
Potency [4]: inactive
Potency [5]: inactive
Potency [6]: inactive
Potency [9]: inactive

CC1(C)NC(=O)N(c2ccc([N+](=O)[O-])c(C(F)(F)F)c2)C1=O
Potency [1]: inactive
Potency [2]: 13 µM (active) and inactive
Potency [16]: inactive
Potency [11]: inactive
Potency [3]: inactive
outcome [12]: inactive
Potency [13]: inactive
outcome [14]: inactive
Potency [4]: inactive
Potency [5]: inactive
Potency [6]: inactive
Potency [9]: inactive

Cc1cc2c(s1)Nc1ccccc1N=C2N1CCN(C)CC1
Potency [1]: inactive
Potency [15]: inactive
Potency [2]: inactive
Potency [3]: inactive
Potency [4]: inactive
Potency [5]: inactive
Potency [6]: inactive
Potency [9]: inactive

N[C@@H](Cc1cc(I)c(Oc2cc(I)c(O)c(I)c2)c(I)c1)C(=O)O
Potency [1]: inactive
Potency [15]: inactive
Potency [2]: inactive
Potency [3]: inactive
Potency [4]: inactive
Potency [5]: inactive
Potency [6]: inactive
Potency [9]: inactive

CCN(CCO)CCCC(C)Nc1ccnc2cc(Cl)ccc12 (stereo not drawn)
Potency [1]: inactive
Potency [7]: inactive
IC50 (viability decrease) [18]: inactive
Potency [2]: inactive
Potency [3]: inactive
Potency [4]: inactive
Potency [5]: inactive
activity change, negative = cytotoxic [6]: 13.4% [at 4.84 µM] (inactive)
Potency [9]: 2.35 µM (active)
activity change, negative = cytotoxic [9]: 4.16% [at 4.84 µM] (inactive)
